Results with a measured potency or affinity are listed apart. Results filed as inconclusive are left out. The rule behind the calls is not given here.
Biological target: Cyclin-dependent kinase 5 activator 1 (Homo sapiens) + Cyclin-dependent kinase 5 (Homo sapiens) (UniProt Q15078+Q00535)
Experiment: CDK5/p35 kinase inhibitors, dose response, biochemical, cherry-picked samples, set 2 (AID 504545)
Settings: biochemical plate reader; series mostly up to 30 µM; activity change, negative = inhibition: at the top concentration

Cyclin-dependent kinase 5 activator 1 (Homo sapiens) + Cyclin-dependent kinase 5 (Homo sapiens), sequence (Q00535 whole entry, looked up): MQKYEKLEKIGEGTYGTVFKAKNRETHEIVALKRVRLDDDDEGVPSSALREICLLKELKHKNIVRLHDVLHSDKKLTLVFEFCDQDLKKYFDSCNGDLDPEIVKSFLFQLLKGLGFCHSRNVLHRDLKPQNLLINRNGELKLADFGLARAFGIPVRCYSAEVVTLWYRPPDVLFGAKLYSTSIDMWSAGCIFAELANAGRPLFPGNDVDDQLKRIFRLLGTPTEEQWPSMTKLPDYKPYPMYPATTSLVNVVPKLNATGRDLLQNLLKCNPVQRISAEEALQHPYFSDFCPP
Cyclin-dependent kinase 5 activator 1 (Homo sapiens) + Cyclin-dependent kinase 5 (Homo sapiens), sequence (Q15078 whole entry, looked up): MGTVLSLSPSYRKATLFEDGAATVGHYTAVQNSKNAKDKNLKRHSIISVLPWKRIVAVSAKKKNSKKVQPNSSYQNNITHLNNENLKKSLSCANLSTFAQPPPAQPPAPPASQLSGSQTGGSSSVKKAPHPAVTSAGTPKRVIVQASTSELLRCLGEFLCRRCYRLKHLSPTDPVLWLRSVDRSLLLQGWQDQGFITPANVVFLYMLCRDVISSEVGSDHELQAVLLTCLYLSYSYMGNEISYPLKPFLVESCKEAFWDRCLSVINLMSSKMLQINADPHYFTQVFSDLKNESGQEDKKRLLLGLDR

Activity change, negative = inhibition, inactive:
Oc1ccc(C=NNc2ccccn2)c(O)c1 -16.7%
COc1ccc2ccc3ccc(OC)c(OC(C)=O)c3c2c1 -3.35%
COc1ccccc1C(=O)N1CCN(c2ccccn2)CC1 -5.86%
COc1ccc(C(=O)c2sc(Nc3ccccc3F)nc2N)cc1 -8.79%
CCN1C(=O)/C(=C2/Sc3ccc(OC)cc3N2C)SC1=Nc1cccc(O)c1 13%
CC(C)(C)c1ccc(C(=O)O/N=C(\N)c2ccccn2)cc1 11.4%
COc1ccc2nc(C(F)(F)C(F)(F)F)c(C#N)c(N)c2c1 2.9%
COc1cc(OC)cc(C(=O)N2CCN(c3ccccn3)CC2)c1 1.08%
CC(C)C[C@H](CO)Nc1nc(N(C)c2cccc(Cl)c2)c2ncn(C(C)C)c2n1 15.1%
COc1cc(OC)cc(C(=O)NNC(=O)c2ccccn2)c1 6.58%

From PubChem BioAssay AID504545 (Broad Institute, 2011)
